# Results reported in ChEMBL document CHEMBL1961873, “Compounds: GSK PKIS; Assays: Nanosyn kinase panel” (2012).
# What was measured:
# [1] = target: Mitogen-activated protein kinase kinase kinase kinase 4 (Homo sapiens) (UniProt O95819); conditions: at 1 µM;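 note: reported figure is an averaged inhibition value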
# [2] = target: Dual specificity mitogen-activated protein kinase kinase 1 (Homo sapiens) (UniProt Q02750); conditions: at 0.1 µM
# [3] = target: Dual specificity mitogen-activated protein kinase kinase 1 (Homo sapiens) (UniProt Q02750); conditions: at 1 µM
# [4] = target: Misshapen-like kinase 1 (Homo sapiens) (UniProt Q8N4C8); conditions: at 0.1 µM
# Sequence of Misshapen-like kinase 1 (Homo sapiens) (Q8N4C8 whole entry, looked up): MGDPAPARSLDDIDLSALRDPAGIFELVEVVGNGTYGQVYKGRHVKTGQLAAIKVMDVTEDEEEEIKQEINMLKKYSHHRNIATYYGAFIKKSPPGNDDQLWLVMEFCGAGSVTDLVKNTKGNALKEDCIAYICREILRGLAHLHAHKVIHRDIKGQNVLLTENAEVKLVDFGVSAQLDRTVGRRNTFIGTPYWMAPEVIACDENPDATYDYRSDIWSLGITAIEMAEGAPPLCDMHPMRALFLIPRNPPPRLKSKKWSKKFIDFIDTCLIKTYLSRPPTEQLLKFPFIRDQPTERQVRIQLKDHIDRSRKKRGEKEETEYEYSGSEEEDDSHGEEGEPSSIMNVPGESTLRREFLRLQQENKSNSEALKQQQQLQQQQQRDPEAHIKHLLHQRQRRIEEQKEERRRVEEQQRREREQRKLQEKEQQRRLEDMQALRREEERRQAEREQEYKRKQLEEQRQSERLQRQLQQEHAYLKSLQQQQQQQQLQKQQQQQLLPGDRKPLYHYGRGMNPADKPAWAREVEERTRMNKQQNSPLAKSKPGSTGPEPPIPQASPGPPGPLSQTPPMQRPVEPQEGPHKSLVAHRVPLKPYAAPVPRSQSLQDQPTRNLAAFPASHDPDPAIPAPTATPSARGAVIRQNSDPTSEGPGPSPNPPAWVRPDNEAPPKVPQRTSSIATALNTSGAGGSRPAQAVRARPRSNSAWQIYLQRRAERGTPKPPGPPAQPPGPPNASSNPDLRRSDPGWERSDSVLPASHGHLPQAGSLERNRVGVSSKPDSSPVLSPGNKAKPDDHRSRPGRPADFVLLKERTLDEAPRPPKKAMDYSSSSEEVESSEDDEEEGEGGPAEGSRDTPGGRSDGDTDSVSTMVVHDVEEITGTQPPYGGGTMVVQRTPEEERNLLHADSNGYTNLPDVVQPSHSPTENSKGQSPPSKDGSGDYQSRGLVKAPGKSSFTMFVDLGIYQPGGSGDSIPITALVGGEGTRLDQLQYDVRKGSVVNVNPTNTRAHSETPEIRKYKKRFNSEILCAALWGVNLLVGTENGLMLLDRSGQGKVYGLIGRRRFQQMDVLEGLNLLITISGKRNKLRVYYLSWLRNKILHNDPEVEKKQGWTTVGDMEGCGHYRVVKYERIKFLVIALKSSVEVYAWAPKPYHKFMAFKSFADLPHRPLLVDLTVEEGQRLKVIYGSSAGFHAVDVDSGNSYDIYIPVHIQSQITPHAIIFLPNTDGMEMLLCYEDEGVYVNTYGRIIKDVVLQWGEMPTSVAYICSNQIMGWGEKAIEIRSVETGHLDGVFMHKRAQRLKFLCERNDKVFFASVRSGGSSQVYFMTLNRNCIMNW
# [5] = target: Misshapen-like kinase 1 (Homo sapiens) (UniProt Q8N4C8); conditions: at 1 µM
# [6] = target: T1, Serine/threonine-protein kinase 4 (Homo sapiens) (UniProt Q13043); conditions: at 0.1 µM
# T1 sequence (whole entry): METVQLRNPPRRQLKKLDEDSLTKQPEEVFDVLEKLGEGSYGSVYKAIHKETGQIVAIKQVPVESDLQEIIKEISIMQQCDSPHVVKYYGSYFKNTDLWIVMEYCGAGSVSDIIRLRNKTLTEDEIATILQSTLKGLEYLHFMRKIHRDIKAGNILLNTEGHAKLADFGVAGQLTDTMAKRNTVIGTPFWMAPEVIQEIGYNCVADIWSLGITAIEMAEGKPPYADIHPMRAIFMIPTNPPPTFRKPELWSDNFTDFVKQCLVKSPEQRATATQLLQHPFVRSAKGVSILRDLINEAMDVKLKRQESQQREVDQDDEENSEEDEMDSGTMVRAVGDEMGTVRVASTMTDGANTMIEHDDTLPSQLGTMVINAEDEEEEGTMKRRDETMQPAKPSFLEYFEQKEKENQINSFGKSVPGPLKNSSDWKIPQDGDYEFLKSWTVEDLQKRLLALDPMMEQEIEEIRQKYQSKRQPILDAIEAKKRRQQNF
# [7] = target: T1, Serine/threonine-protein kinase 4 (Homo sapiens); conditions: at 1 µM
# [8] = target: T2, Serine/threonine-protein kinase 3 (Homo sapiens) (UniProt Q13188); conditions: at 0.1 µM
# T2 sequence (whole entry): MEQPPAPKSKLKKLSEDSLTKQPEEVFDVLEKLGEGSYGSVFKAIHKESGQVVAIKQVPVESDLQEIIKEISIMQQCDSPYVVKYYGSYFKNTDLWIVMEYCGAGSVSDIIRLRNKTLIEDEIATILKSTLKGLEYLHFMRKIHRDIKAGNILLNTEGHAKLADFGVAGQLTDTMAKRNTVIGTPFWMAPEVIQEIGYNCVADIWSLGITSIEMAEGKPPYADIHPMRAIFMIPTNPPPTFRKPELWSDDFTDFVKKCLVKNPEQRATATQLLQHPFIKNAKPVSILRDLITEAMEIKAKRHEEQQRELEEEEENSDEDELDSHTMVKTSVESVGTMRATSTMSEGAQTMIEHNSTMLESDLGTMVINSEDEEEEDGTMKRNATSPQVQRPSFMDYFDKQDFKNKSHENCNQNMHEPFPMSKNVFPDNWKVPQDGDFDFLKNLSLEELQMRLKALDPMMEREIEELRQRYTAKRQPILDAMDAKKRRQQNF
# [9] = target: T2, Serine/threonine-protein kinase 3 (Homo sapiens); conditions: at 1 µM
# [10] = target: Serine/threonine-protein kinase 26 (Homo sapiens) (UniProt Q9P289); conditions: at 0.1 µM
# Sequence of Serine/threonine-protein kinase 26 (Homo sapiens) (Q9P289 2-416 limits assumed): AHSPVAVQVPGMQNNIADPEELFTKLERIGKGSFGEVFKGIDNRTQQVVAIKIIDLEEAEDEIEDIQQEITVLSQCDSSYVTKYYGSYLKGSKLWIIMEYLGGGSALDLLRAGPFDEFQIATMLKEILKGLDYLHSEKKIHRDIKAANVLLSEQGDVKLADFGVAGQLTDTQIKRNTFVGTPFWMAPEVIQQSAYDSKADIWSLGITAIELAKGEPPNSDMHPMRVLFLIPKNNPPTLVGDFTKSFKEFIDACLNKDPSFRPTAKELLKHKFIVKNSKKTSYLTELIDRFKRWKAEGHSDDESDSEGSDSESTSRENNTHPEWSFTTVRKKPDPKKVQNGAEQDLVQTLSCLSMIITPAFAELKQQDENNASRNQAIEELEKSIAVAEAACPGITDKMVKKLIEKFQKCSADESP
# Sequence of Dual specificity mitogen-activated protein kinase kinase 1 (Homo sapiens) (Q02750 whole entry): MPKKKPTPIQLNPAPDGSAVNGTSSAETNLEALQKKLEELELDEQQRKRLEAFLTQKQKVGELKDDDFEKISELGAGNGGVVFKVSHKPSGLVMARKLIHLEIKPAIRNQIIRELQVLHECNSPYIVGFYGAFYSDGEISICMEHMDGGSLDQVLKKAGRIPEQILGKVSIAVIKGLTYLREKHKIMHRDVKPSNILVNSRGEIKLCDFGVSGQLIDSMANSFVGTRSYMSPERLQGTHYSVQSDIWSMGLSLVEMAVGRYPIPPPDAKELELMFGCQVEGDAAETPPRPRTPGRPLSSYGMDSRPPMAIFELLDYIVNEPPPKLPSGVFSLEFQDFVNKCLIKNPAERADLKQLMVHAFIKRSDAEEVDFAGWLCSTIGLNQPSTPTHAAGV
# Sequence of Mitogen-activated protein kinase kinase kinase kinase 4 (Homo sapiens) (O95819 2-1239 limits assumed): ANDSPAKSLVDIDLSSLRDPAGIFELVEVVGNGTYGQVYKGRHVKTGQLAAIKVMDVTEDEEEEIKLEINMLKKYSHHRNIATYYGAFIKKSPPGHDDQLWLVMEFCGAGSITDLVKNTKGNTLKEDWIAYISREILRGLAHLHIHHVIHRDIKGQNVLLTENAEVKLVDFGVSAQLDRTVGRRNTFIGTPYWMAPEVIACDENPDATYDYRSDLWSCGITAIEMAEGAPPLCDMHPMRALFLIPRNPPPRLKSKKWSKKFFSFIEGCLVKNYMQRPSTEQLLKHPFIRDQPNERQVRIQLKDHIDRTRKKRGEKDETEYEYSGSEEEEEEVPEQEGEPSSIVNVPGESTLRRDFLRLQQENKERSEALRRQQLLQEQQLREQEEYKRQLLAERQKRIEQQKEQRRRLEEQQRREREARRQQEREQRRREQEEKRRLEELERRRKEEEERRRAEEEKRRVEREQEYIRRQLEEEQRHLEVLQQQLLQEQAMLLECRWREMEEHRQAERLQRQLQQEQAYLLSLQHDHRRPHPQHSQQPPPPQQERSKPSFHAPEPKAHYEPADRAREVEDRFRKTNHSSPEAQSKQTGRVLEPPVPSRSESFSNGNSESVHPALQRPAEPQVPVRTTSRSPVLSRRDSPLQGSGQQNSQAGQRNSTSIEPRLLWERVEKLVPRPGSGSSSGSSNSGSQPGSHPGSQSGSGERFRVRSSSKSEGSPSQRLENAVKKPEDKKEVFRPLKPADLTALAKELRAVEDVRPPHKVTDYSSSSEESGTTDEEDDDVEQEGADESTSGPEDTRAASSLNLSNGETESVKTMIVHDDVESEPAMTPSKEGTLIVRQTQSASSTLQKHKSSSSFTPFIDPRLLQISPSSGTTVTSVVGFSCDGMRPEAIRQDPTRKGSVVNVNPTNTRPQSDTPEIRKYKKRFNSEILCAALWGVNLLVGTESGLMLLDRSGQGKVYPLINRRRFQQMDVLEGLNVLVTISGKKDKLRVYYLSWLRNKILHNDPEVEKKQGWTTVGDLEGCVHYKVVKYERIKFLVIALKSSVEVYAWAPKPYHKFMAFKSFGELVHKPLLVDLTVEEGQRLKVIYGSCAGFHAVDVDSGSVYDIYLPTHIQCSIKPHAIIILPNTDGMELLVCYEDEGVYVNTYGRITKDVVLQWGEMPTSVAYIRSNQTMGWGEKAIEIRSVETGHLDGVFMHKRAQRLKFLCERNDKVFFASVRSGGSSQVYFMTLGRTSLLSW
SMILES,inhibition [1],inhibition [2],inhibition [3],inhibition [4],inhibition [5],inhibition [6],inhibition [7],inhibition [8],inhibition [9],inhibition [10]
CCn1c(-c2nonc2N)nc2c(C#CCN)ncc(OCCCN)c21,6.77%,-2.28%,-2.9%,-0.45%,11.5%,2%,5.35%,2.31%,6.61%,1.82%
COc1cc2c(cc1Nc1nc(Nc3ccsc3C(N)=O)c3cc[nH]c3n1)N(C(=O)CN(C)C)CCC2,14.9%,-3.96%,-5.54%,13.3%,17%,1.72%,8.27%,,,1.14%
NS(=O)(=O)c1ccc(N/C=C2\C(=O)Nc3ccc4ncsc4c32)cc1,76.9%,8.75%,42.9%,45.2%,76.9%,70.2%,75.2%,65.1%,73.7%,42.6%
CCn1c(-c2nonc2N)nc2c(C#CC(C)(C)O)ncc(OCC3CCNCC3)c21,17.6%,5.08%,4.1%,5.98%,13.3%,8.62%,16.3%,8.69%,14.7%,0.23%
Fc1ccc(-c2ncn(C3CCNCC3)c2-c2ccnc(Oc3ccccc3)n2)cc1,6.15%,1.34%,3.93%,2.7%,6.65%,0.94%,1.85%,1.01%,2.48%,-0.85%
COc1cccc(COc2cc(-n3cnc4ccccc43)sc2C(N)=O)c1,18.5%,0.36%,0.58%,3.1%,16.3%,-1.11%,2.62%,0.35%,1.4%,1.25%
COc1cccc(-n2ncc3c(N/N=C/c4ccncc4)ncnc32)c1,67.7%,7.89%,7.23%,16.2%,55.4%,9.07%,12.8%,5.41%,10.7%,0.95%
COc1cc(C=NNc2ncnc3c2cnn3Cc2ccccc2)ccc1O,7.51%,-3.29%,-4.65%,-2.43%,5.48%,-3.73%,-2.3%,-4.05%,-0.82%,1.58%
NC(=O)c1sc(-n2cnc3cc(C(F)(F)F)ccc32)cc1OCc1ccccc1Br,12.4%,2.56%,1.52%,4.93%,11.4%,1.82%,2.83%,1.31%,2.28%,1.54%
CCn1c(-c2nonc2N)nc2c(C#CC(C)(C)O)ncc(OC[C@@H]3CCCN3)c21,2.54%,1.6%,0.19%,0.63%,0.93%,0.46%,2.14%,0.87%,2.41%,0.78%
CCn1c(-c2nonc2N)nc2c(C#CC(C)(C)O)nc(O[C@@H](CN)c3ccccc3)cc21,20.4%,-0.01%,6.28%,2.21%,11%,3.02%,15.9%,1.12%,,1.22%
NS(=O)(=O)c1ccc(-c2ccc3c(NC(=O)C4CC4)n[nH]c3c2)cc1,5.23%,1.7%,2%,3.12%,4.48%,3.07%,5.91%,4.35%,5.17%,0.02%
Nc1nonc1-c1nc2cnccc2n1C1CCCCC1,46.2%,0.13%,7.67%,2.02%,31.4%,0.54%,18.5%,-0.2%,13.8%,0.77%
Cc1cc(-c2ccco2)cc(C)c1/C=C/c1cncc(-c2nn[nH]n2)c1,-0.27%,3.02%,3.14%,1.5%,0.04%,0.26%,0.16%,-0.6%,0.69%,1.06%
